A short description of test [1]: A CellTox Green Cytotoxicity Assay to monitor cytotoxicity in HepG2 cells - 0 hour (AID 1224882). Further: nearly all actives have a fitted effect of over 35% in size. Summed up:
(§1)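 HepG2 cells, 600/well, preincubated 5 h with CellTox Green dye, then exposed to Tox21 compounds in DMSO at 37 C for up to 40 h. Dead-cell DNA fluorescence read at the indicated time point.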

The nature of test [2]: A CellTox Green Cytotoxicity Assay to monitor cytotoxicity in HepG2 cells - 32 hour (AID 1224883). Further: nearly all actives have a fitted effect of over 50% in size. Further: potency means the concentration at half of the fitted maximal effect. Put shortly: as §1
Test [3] in a line: A CellTox Green Cytotoxicity Assay to monitor cytotoxicity in HEK293 cells - 8 hour (AID 1224884). Further: nearly all actives have a fitted effect of over 35% in size. Summed up:
(§2)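 HEK293 cells, 600/well, were preincubated 5 hours and then exposed to compounds at 37 C for up to 40 hours. A cell-impermeant cyanine dye staining dead-cell DNA was read by fluorescence at 0, 8, 16, 24, 32 and 40 h time points.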

Test [4] is described as follows: qHTS RealTime-Glo MT Cell Viability Assay in HEK293 cells - 24 hour (AID 1224886). Further: nearly all actives have a fitted effect of over 50% in size. Further: potency means the concentration at half of the fitted maximal effect. Summed up: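 Assay medium contained NanoLuc luciferase plus cell-permeant prosubstrate, added with HEK293 cells at 600 cells/well. After 5 h at 37 C/5% CO2 compounds were added; plates stayed at 37 C for 40 h with serial luminescence reads.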
Test [5] in a line: qHTS RealTime-Glo MT Cell Viability Assay in HEK293 cells - 8 hour (AID 1224887). Further: nearly all actives have a fitted effect of over 50% in size. Further: potency means the concentration at half of the fitted maximal effect. Summed up: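 600 cells/well were plated with the nonlytic NanoLuc/prosubstrate reagent, pre-incubated 5 h, then given 23 nL of compound in DMSO. Incubation at 37 C for 40 h, with luminescence from viable-cell-reduced substrate read repeatedly from 0 h.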
Test [6] is described as follows: A CellTox Green Cytotoxicity Assay to monitor cytotoxicity in HEK293 cells - 16 hour (AID 1224888). Further: nearly all actives have a fitted effect of over 35% in size. Summed up:
as §2

The nature of test [7]: qHTS RealTime-Glo MT Cell Viability Assay in HepG2 cells - 0 hour (AID 1224889). Further: nearly all actives have a fitted effect of over 50% in size. Further: potency means the concentration at half of the fitted maximal effect. Summed up: (§3)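 qHTS, HepG2, 600 cells/well, RealTime-Glo (NanoLuc + prosubstrate) added with cells; 5 h preincubation; DMSO compound addition; 37 C; luminescence at 0/8/16/24/32/40 h.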
A short description of test [8]: qHTS assay to identify small molecule antagonists of the estrogen receptor alpha (ER-alpha) signaling pathway using the BG1 cell line in the presence of 0.1 nM 17-beta-estradiol - cell viability counter screen (AID 1259241). Further: nearly all actives have a fitted effect of over 40% in size. Further: potency means the concentration at half of the fitted maximal effect. Summed up:
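Cells were plated and left 24 hr, compounds in DMSO were pinned in, 17beta-estradiol was added to 0.1 nM final, and after 22 hr CellTiter-Fluor reagent was added for 30 min before fluorescence was read.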

Test [9] is described as follows: qHTS assay to identify small molecule HDAC inhibitors (AID 1259364). Further: top concentration of the series differs between compounds; nearly all actives have a fitted effect of over 45% in size. Summed up: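 Wild-type HCT-116 cells, plated overnight at 37 C, exposed to compounds 2 hr at 37 C; luminogenic HDAC-Glo substrate then added 30 min at room temperature. Luminescence reports relative endogenous class I/II HDAC activity.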
Test [10] can be described thus: qHTS assay to identify small molecule HDAC inhibitors - cell viability counter screen (AID 1259365). Summed up:
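Counter screen in wild-type HCT-116 cells: compounds dissolved in DMSO are pin-transferred onto overnight-plated cells and left 2hr at 37C. ATP-based CellTiter-Glo luminescence then measures viable cells.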

The nature of test [11]: qHTS assay to identify small molecule agonists of the sonic hedgehog signaling (Shh) pathway - cell viability counter screen (AID 1259366). Further: nearly all actives have a fitted effect of over 50% in size. Further: potency means the concentration at half of the fitted maximal effect. Put shortly: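 Cells are plated at 2,000 per well and left 4hr at 37C, 5% CO2 before compound addition. After 23hr of treatment, CellTiter-Fluor reagent is added for 1hr at 37C and fluorescence is measured.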
Test [12] can be described thus: qHTS assay to identify small molecule antagonists of the sonic hedgehog signaling (Shh) pathway - cell viability counter screen (AID 1259367). Further: nearly all actives have a fitted effect of over 55% in size. Further: potency means the concentration at half of the fitted maximal effect. Summed up:
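Cells: 3T3 Gli1-Luc, 2,000/well, 4 hr pre-incubation. Compounds in DMSO, then conditioned medium. Incubation 24 hr, 37C, 5% CO2. CellTiter-Fluor at 23 hr, 1 hr, fluorescence.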

Test [13] is described as follows: qHTS assay to identify small molecule agonists of the sonic hedgehog signaling (Shh) pathway (AID 1259368; calls by dose curve;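 further: NIH/3T3-derived 3T3Gli1-Luc cells carrying a stable Gli1-driven firefly luciferase reporter; series mostly up to about 92 µM; nearly all actives have a fitted effect of over 15% in size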). Summed up:
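NIH/3T3-derived 3T3Gli1-Luc cells with stably integrated Gli1-driven firefly luciferase, 2,000 cells/well, compounds added after 4 hr. Incubated 24 hr at 37C, 5% CO2; luminescence read after 30 min with luciferase reagent at room temperature.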

The nature of test [14]: qHTS RealTime-Glo MT Cell Viability Assay in HepG2 cells - 16 hour (AID 1224885). Further: nearly all actives have a fitted effect of over 50% in size. Further: potency means the concentration at half of the fitted maximal effect. Put shortly:
as §3

The nature of test [15]: A CellTox Green Cytotoxicity Assay to monitor cytotoxicity in HepG2 cells - 8 hour (AID 1224890). Further: nearly all actives have a fitted effect of over 45% in size. Put shortly: as §1
A short description of test [16]: qHTS assay to identify small molecule antagonists of the androgen receptor (AR) signaling pathway using the MDA cell line in the presence of 0.5 nM R1881 - cell viability counter screen (AID 1259242). Further: nearly all actives have a fitted effect of over 45% in size. Put shortly:
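MDA-kb2 cells (MMTV-luciferase, AR/GR responsive) were treated with compounds plus 0.5 nM R1881 (final) for 16 hr at 37C, 0% CO2. Viability was then read in the same wells as live-cell protease fluorescence (CellTiter-Fluor, 30 min).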

Test [17] in a line: A CellTox Green Cytotoxicity Assay to monitor cytotoxicity in HEK293 cells - 32 hour (AID 1224881). Further: nearly all actives have a fitted effect of over 40% in size. Summed up:
as §2

The target of test [18] is Estrogen receptor (Homo sapiens) (UniProt P03372). Briefly: qHTS assay to identify small molecule antagonists of the estrogen receptor alpha (ER-alpha) signaling pathway using the BG1 cell line in the presence of 0.1 nM 17-beta-estradiol (AID 1259244). Further: nearly all actives have a fitted effect of over 50% in size. Further: potency means the concentration at half of the fitted maximal effect. Summed up: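 VM7Luc4E2 cells (endogenous full-length ER-alpha, 4×ERE-luciferase), kept 5 days in phenol red-free, charcoal-stripped FBS medium; 4,000 cells/well. Compounds added with 0.1 nM (final) 17beta-estradiol, 22 hr at 37C; luminescence read with ONE-Glo after 30 min.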

Test [19] is described as follows: qHTS assay to identify small molecule phospholipidosis (PLD) inducers (AID 1259344; active means well fitted curve in the direction sought with a large enough effect; an effect the other way counts as inactive or inconclusive). Summed up:
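Phospholipidosis is scored by imaging LipidTOX-stained pits in HepG2 cells exposed to compound for 24 h at 37 C; pit counts and integrated intensities per well and per cell serve as outputs.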

Test [20] concerns the target Androgen receptor (Homo sapiens) (UniProt P10275). Kind of test: qHTS assay to identify small molecule antagonists of the androgen receptor (AR) signaling pathway using the MDA cell line in the presence of 0.5 nM R1881 (AID 1259243). Further: nearly all actives have a fitted effect of over 50% in size. Summed up:
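MDA-kb2 cells (MMTV-luciferase, responsive to AR and GR) at 3,000/well, rested 5 h at 37C, 0% CO2, then given compounds plus 0.5 nM R1881 (final) for 16 hr. Luciferase read with ONE-Glo after 30 min at room temperature.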

Each structure is given as a SMILES string. Values without a mark were called inactive. Results filed as inconclusive are left out. The source made the active and inactive calls. Unless noted, the call rests on the fitted dose curve; in most records, active means well fitted curve in the direction sought with a large enough effect in the repeat runs; inconclusive means weak or mixed curves; inactive means no such curve, though single readings can be large; an effect the other way counts as inactive or inconclusive.
On the % scale 0 is the no-effect control and ±100 the full control effect.

Estrogen receptor (Homo sapiens), sequence (P03372 whole entry, looked up): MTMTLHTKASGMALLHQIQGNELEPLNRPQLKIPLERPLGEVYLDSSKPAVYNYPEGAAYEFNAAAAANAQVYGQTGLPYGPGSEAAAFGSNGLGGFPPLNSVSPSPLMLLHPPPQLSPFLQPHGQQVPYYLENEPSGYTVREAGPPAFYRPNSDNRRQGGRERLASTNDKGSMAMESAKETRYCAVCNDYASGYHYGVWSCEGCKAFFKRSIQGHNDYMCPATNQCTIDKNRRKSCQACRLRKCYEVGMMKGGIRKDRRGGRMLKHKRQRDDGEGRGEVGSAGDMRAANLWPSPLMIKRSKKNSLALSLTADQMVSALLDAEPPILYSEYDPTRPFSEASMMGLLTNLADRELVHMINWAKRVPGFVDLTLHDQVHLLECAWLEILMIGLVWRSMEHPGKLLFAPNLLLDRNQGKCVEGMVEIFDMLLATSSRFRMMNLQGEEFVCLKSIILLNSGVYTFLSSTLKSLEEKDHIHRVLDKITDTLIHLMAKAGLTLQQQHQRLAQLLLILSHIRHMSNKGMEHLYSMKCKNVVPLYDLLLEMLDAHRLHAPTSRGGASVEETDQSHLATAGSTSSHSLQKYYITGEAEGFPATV
Androgen receptor (Homo sapiens), sequence (P10275 whole entry, looked up): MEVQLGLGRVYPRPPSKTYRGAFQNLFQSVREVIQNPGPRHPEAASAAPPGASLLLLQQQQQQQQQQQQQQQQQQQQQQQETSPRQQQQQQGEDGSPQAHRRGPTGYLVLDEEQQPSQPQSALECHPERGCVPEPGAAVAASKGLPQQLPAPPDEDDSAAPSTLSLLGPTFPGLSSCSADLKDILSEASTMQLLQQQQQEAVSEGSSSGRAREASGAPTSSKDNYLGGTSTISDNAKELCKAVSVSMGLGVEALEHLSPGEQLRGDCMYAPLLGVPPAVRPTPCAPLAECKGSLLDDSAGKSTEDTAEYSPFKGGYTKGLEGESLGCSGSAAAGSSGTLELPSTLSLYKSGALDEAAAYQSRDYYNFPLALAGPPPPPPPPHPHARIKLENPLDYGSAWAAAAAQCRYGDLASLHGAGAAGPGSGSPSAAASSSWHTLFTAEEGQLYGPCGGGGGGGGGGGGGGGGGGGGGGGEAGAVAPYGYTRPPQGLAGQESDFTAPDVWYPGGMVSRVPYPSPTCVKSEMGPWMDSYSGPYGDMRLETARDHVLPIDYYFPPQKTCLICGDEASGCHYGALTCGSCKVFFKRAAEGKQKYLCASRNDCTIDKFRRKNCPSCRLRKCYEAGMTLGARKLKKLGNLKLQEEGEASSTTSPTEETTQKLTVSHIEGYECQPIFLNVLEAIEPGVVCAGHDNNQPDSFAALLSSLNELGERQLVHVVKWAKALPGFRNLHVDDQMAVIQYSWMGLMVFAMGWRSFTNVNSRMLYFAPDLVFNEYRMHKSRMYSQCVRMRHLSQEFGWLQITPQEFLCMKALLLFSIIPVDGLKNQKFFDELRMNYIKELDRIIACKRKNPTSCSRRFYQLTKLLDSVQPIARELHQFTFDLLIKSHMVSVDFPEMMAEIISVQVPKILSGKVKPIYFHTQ

Turning to `C=CC(=O)OCCOCCOC(=O)C=C`, the Potency entry in test [1], in [3], in test [5], in test [6], in test [7] and in test [9] was “inactive” throughout. In addition, the Potency result in [10] is “inactive”. For the same compound, the Potency in test [2] was 49.2 µM (active); in test [4], 31 µM (active); in test [8], 61.4 µM (active); in test [11], 21.8 µM (active); in test [12] it was 27.4 µM (active). In addition, in [13], the outcome was inactive.

In the case of `CC(C)=CCC/C(C)=C/CC/C(C)=C/CO`, the Potency result in test [1], in [3], in test [14], in [7], in test [15] and in [8] was “inactive” in each case. Moreover, the Potency entry in [16], in test [9], in test [10], in test [11] and in test [12] was “inactive” throughout. In [13], the call was inactive.

As to `CCCCCCCCO[C@@H]1O[C@H](CO)[C@@H](O)[C@H](O)[C@H]1O`, the Potency entry in test [17], in test [14], in [4], in [5], in test [6] and in test [7] was “inactive” in each case. Also, the Potency entry in test [15], in [8], in test [16], in test [18], in [9] and in test [10] was “inactive” each time. Moreover, the Potency result in test [11] and in test [12] was “inactive” in each case. Also, the compound was classed as inactive in [13].

Regarding `O=P(O)(OCc1ccccc1)OCc1ccccc1`, the Potency entry in test [17], in test [14], in test [4], in [5], in test [6] and in [7] was “inactive” each time. For the same compound, the Potency entry in test [15], in [8], in test [16], in test [18], in test [9] and in test [10] was “inactive” in each case. The Potency result in test [11] and in [12] was “inactive” throughout. In addition, the outcome in test [13] was inactive.

With `COc1cc(C(=O)OCCCN2CCCN(CCCOC(=O)c3cc(OC)c(OC)c(OC)c3)CC2)cc(OC)c1OC`, the Potency result in test [1], in test [3], in test [14], in [6], in test [7] and in test [15] was “inactive” each time. The Potency entry in test [16], in test [19], in test [9] and in test [10] was “inactive” in each case. Also, the Potency is 21.3 µM (active) in test [2]; 8.49 µM (active) in [4]; 9.52 µM (active) in test [5]; 13.3 µM (active) in [18]; 6.68 µM (active) in [11]; 10.6 µM (active) in test [12]. In addition, in test [13], the call was inactive.

On to `CCC(C)c1cc(C(C)(C)C)c(O)c(C(C)(C)C)c1` (centres undefined), for which the Potency entry in [1], in test [2], in [14], in test [4], in test [5] and in test [7] was “inactive” each time. In addition, the Potency result in test [15], in test [8], in test [16], in [9], in test [10] and in test [11] was “inactive” each time. In addition, the Potency result in [12] was “inactive”. The call in test [13] was inactive.

For `CC1=CC[C@H](C(C)C)C=C1`, the Potency result in test [17], in test [14], in test [4], in [5], in test [7] and in test [8] was “inactive” in each case. Also, the Potency result in test [16], in test [18], in test [9], in [11] and in [12] was “inactive” each time. In addition, the outcome in [13] was inactive.

Regarding `COC(=O)C1=C(C)NC(COC(N)=O)=C(C(=O)OC(C)C)C1c1cccc(Cl)c1Cl` (centres undefined), the Potency entry in test [17], in test [3], in [6], in test [15], in test [8] and in [16] was “inactive” in each case. The Potency result in [20], in test [18], in test [9], in [10] and in [11] was “inactive” each time. For the same compound, the Potency in test [14] was 23.9 µM (active); in [4] it was 26.8 µM (active); in [7], 1.9 µM (active). The PLD induction in [19] was -2.54% [at 7.66 µM]. For the same compound, the result in [13] was inactive.
